This note sets out measurements from PubChem BioAssay (NCI).

Compounds without any hit were thinned out: in the full panel of roughly 83,000, 20% have a hit.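 Percent growth is the endpoint: 0 to 100 indicates growth inhibition (40 means 60% inhibition), 0 means no net growth, and negative values indicate cell death.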 Calls of active or inactive are those of the source.

In this assay the test system is TK-10 renal. Kind of assay: NCI-60 one-dose screen, 48 h (100 = growth as untreated, 0 = no growth, -100 = all killed). The conditions noted are these: 10 µM unless noted. Here is the method:
Growth inhibition of the TK-10 human tumor cell line is measured as a screen for anti-cancer activity. Cells are grown in 96 well plates and exposed to the test compound for 48 hours. Compounds are tested at a single concentration, which is 10^-5 M for most compounds. The reported endpoint is percent growth (GI% or GIPRCNT), where numbers from 0 - 100% represent growth inhibition, and numbers from -100% - 0 represent cell death. For example, a value of 40 represents 60% growth inhibition. A value of 0 means no net growth occurred over the course of the experiment. A value of -40 indicates 40% of cells at the beginning of the experiment died by the end of the experiment. A value of -100 means all cells are dead at the end of the experiment.
NCI-60 Human Tumor Cell Lines Screen was performed using the standard one-dose NCI protocol, which is described in more detail at https://dtp.cancer.gov/discovery_development/nci-60/default.htm.
Compounds with GIPRCNT values below 10 were considered active. Activity score was based on GIPRCNT using the following formula: […]
Score is 0 for GIPRCNT values of 100 or above, 50 for GIPRCNT values of 0, and 100 for GIPRCNT values of -100.
`CCOc1ccc(-n2c(-c3cc(OC)c(OC)c(OC)c3)nnc2-c2ccc(OC)cc2N)cc1`: the growth was 70% (inactive).

For the compound `CC(CCC(=O)O)[C@H]1CCC2C3C(=O)C[C@@H]4CC(=O)CC[C@]4(C)C3CC(=O)[C@@]21C` (stereo not given in full), the growth was 116% (inactive).

Regarding `CCCCCCCCN(CCCCCCCC)CC(O)c1cc(-c2ccccc2)nc2ccc(OC)cc12` (stereo not given), the growth was 91.7% (inactive).

As for `COc1ccc(-c2nnc(SCC(=O)Nc3ccc(C(=O)/C=C/c4ccc(Cl)cc4)cc3)o2)cc1OC`, the growth was 52.8% (inactive).

With `O=C(/C=C/c1ccco1)c1cccc(Nc2nc(Nc3ccccc3)nc(Nc3ccccc3)n2)c1`, the growth is 141% (inactive).

As for `CCCOC(=O)c1ccc([N+](=O)[O-])o1`, the growth is 104% (inactive).

With `NS(=O)(=O)c1ccc(Nc2nc(O)c(/C=C3\C=Nc4ccccc43)s2)cc1`, the growth is 112% (inactive).

As for `Cc1ncc(CO)c(C(=O)O)c1O`, the growth was 81.2% (inactive).

Take `FC(F)(F)c1cn(CC2CNC2)c2ncnc(Cl)c12`: the growth was 104% (inactive).

Consider `CCCCCCCCCCCCCCCCNc1ccccc1`, for which the growth was 90.9% (inactive).

For the compound `CSc1nc(N)nc2c1ncn2C`, the growth is 93.5% (inactive).

Regarding `NC(N)=N/N=C/c1ccc([N+](=O)[O-])cc1`, the growth was 112% (inactive).

In the case of `Cc1c(Cl)ccc2c(C(=O)Cl)cc(-c3ccccc3)nc12`, the growth is 105% (inactive).

With `O=C1OC(=O)C2C3CC(c4ccccc43)C12` (stereo not given), the growth was 123% (inactive).

Regarding `Cc1ccc(-c2cc(-c3nnc(SCC(=O)c4ccccc4)o3)c3ccccc3n2)cc1`, the growth was 61.8% (inactive).

As for `CS(=O)(=O)OCC(COS(C)(=O)=O)C(c1ccccc1)c1ccccc1`, the growth is 110% (inactive).

With `COc1ccc(Cl)cc1NC(=O)c1cc2c([nH]1)-c1nc(NC(=O)C(C)C)sc1CC2`, the growth is 85.8% (inactive).

Turning to `CNCCCOc1c(Br)cc(CCNC(=O)/C(Cc2ccc(OC)c(Br)c2)=N/O)cc1Br`, the growth is 74.1% (inactive).

In the case of `COc1ccc2c(c1)nnn1c3ncccc3c(N=O)c21`, the growth was -15.1% (active).

For `O=C(c1cc(-c2ccc(Cl)cc2)nc2ccccc12)N1N=C(c2ccccc2)CC1c1cc(-c2ccccc2)nn1-c1ccccc1` (stereo not given), the growth was 131% (inactive).

For `NC(CSC(c1ccccc1)(c1ccccc1)c1ccc(F)cc1)C(=O)O` (stereo not given), the growth is 64.8% (inactive).

`COC(=O)/C=C/C(=O)c1cc(C)cc(C)c1O`: the growth is 96.9% (inactive).

In the case of `C=C1C(=O)O[C@H]2[C@H]1CC/C(C(=O)NCCOCCOCC(=O)Nc1ccc(OC)c(C(N)=O)c1O)=C\CC[C@@]1(C)O[C@@H]21`, the growth is 76.1% (inactive).

Consider `COc1ccccc1NC(=O)COc1ccc(/C=C2/Oc3cc4occc4c(OC)c3C2=O)cc1OC`, for which the growth was 119% (inactive).

As to `COc1ccccc1N1CCN(CCCOc2ccc(OCCCN3CCN(c4ccccc4OC)CC3)c(C(=O)c3cc(OC)c(OC)c(OC)c3)c2)CC1`, the growth is 123% (inactive).

Turning to `Cc1nc(-c2ccc(Cl)cc2)ccc1NC(=O)Nc1cccc(C(F)(F)F)c1`, the growth is 90.7% (inactive).

With `CC1CCC(C(C)C)C(NN)C1` (stereo not given), the growth is 96.5% (inactive).

For `Nc1nc(Cl)cc(NCCCCNc2cc(Cl)nc(N)n2)n1`, the growth is 111% (inactive).

As for `Nc1nc(-c2cc3c(cc2Cl)NC(=O)/C3=C/c2ccc(Cl)cc2)cs1`, the growth was 82.3% (inactive).

For the compound `CCCCCCCCCCCCCCCCCCNCc1ccc(Cl)cc1`, the growth is -65.1% (active).

In the case of `Nc1nc(Cl)c2c(C(F)(F)F)cn(CC3CCNCC3)c2n1`, the growth was 91.5% (inactive).

For `O=C(N/N=C1\SCC(=O)N1c1ccccc1)c1cc(-c2cc3ccccc3o2)nn1-c1ccccc1`, the growth was 112% (inactive).

For `COc1cc(NC(C)CCCN2C(=O)c3ccccc3C2=O)c2nc(C)ccc2c1OC` (stereo not given), the growth is 98.8% (inactive).

Regarding `OCc1cn(-c2ccc(Cl)cc2)nc1-c1ccc(O)cc1`, the growth is 102% (inactive).

As for `O=C(Nc1ccccc1Cl)c1c[nH]c(=O)c(-c2ccc(N3CCCOC4(CC4)C3)cc2)c1`, the growth was 52.4% (inactive).

Consider `COc1ccc(/C(=C/c2cc(OC)c(OC)c(OC)c2)[N+](=O)[O-])cc1`, for which the growth is -1.67% (active).

Turning to `COc1ccc2c(c1)C(=O)/C(=C/c1ccc(OCC(=O)c3ccc(Cl)cc3)cc1)O2`, the growth is 132% (inactive).

Turning to `Cc1cccc(CC(=O)c2ccccc2)n1`, the growth was 95.6% (inactive).

Consider `CCCCCCCCCCCC(=O)OCCNC(=O)C[n+]1ccccc1`, for which the growth was 101% (inactive).

On to `O=S(c1ccccc1)c1ccc2nnnn2n1` (stereo not given), for which the growth was 99% (inactive).
